We go through 20 compounds from ChEMBL document CHEMBL1961873, “Compounds: GSK PKIS; Assays: Nanosyn kinase panel” (2012).

One may read the inhibition as the drop in the measured response relative to a control, in per cent.

Experiment [1] addresses Tyrosine-protein kinase Fyn (Homo sapiens) (UniProt P06241). Particulars: at 1 µM.
The target in experiment [2] is Tyrosine-protein kinase HCK (Homo sapiens) (UniProt P08631). Particulars: at 0.1 µM.
Experiment [3] has the same target. Particulars: at 1 µM.
Experiment [4] deals with Insulin-like growth factor 1 receptor (Homo sapiens) (UniProt P08069). Particulars: at 0.1 µM.
Experiment [5] has the same target. As to conditions: at 1 µM.
Experiment [6] has as its target Insulin receptor (Homo sapiens) (UniProt P06213). As to conditions: at 0.1 µM.
For experiment [7] the target is unchanged. Particulars: at 1 µM.
In experiment [8] the target is Insulin receptor-related protein (Homo sapiens) (UniProt P14616). As to conditions: at 0.1 µM.
Experiment [9] shares this target. Particulars: at 1 µM.
Experiment [10] addresses T1, Tyrosine-protein kinase ITK/TSK (Homo sapiens) (UniProt Q08881).
T1 sequence (whole entry): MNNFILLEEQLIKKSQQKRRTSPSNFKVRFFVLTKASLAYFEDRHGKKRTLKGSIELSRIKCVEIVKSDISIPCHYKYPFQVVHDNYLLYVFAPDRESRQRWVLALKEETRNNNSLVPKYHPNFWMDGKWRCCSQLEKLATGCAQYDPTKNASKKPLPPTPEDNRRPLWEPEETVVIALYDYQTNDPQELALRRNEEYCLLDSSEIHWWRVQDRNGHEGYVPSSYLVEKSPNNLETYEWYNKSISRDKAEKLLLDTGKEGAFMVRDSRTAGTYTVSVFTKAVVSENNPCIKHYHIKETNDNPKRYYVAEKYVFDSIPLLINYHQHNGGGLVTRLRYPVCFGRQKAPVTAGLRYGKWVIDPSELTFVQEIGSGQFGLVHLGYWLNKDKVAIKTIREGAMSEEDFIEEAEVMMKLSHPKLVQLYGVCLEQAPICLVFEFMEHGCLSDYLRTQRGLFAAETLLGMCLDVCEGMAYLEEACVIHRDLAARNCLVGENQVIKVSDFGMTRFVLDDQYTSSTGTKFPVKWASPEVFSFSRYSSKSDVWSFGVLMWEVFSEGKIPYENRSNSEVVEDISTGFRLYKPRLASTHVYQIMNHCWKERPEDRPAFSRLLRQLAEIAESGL
Particulars: at 0.1 µM.

Insulin receptor-related protein (Homo sapiens), sequence (P14616 27-742 limits assumed): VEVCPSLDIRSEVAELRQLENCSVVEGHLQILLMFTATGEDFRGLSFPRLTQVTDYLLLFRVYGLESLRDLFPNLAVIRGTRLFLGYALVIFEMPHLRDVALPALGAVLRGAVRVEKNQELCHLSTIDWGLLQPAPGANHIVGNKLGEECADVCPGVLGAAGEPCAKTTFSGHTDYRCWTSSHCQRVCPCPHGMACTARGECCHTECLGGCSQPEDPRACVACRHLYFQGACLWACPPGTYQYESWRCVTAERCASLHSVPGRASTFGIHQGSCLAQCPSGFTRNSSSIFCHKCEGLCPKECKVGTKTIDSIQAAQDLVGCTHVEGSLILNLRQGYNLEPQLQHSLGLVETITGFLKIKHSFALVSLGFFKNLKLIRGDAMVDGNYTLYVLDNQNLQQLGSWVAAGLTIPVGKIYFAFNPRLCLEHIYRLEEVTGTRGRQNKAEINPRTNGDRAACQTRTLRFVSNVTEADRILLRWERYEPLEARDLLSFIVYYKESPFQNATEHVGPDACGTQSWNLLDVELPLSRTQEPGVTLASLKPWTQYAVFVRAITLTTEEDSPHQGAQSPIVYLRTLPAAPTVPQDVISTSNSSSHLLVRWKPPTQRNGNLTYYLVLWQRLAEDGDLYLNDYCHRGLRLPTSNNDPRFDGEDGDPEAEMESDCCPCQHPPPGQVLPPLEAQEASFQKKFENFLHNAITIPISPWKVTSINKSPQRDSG
Insulin receptor-related protein (Homo sapiens), sequence (P14616 747-1297 limits assumed): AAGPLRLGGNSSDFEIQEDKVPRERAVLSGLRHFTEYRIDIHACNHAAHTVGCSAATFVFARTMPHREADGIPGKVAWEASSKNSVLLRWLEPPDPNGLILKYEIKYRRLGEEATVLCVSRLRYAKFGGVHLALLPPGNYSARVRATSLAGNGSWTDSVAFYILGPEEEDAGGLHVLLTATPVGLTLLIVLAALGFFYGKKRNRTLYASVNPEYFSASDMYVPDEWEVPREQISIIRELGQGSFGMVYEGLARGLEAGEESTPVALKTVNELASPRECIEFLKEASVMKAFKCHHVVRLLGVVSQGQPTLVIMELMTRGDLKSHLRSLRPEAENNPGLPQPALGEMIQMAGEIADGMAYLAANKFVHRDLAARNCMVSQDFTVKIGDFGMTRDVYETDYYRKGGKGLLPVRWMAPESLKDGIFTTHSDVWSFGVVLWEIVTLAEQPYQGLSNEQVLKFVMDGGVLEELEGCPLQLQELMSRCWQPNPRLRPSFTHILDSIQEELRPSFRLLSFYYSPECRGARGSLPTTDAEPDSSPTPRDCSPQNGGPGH
Insulin-like growth factor 1 receptor (Homo sapiens), sequence (P08069 31-736 limits assumed): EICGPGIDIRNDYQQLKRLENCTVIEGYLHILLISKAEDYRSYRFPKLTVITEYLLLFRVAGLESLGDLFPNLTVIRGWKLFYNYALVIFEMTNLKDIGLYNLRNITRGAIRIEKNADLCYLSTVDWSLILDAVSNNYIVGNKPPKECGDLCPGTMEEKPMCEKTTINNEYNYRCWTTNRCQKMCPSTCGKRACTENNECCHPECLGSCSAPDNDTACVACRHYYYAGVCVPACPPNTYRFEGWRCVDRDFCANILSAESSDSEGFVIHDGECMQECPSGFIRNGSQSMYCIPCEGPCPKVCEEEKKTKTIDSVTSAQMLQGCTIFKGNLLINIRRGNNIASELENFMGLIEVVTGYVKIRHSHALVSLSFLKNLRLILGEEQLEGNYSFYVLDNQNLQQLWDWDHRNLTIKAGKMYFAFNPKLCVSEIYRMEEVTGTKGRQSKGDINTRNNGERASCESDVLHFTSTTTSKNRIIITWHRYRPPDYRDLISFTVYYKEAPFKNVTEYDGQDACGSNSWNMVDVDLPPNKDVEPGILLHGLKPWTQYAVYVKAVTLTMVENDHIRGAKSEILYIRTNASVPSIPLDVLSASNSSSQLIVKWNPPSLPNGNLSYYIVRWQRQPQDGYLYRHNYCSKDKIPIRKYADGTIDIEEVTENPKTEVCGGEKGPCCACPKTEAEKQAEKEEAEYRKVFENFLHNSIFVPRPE
Insulin-like growth factor 1 receptor (Homo sapiens), sequence (P08069 741-1367 limits assumed): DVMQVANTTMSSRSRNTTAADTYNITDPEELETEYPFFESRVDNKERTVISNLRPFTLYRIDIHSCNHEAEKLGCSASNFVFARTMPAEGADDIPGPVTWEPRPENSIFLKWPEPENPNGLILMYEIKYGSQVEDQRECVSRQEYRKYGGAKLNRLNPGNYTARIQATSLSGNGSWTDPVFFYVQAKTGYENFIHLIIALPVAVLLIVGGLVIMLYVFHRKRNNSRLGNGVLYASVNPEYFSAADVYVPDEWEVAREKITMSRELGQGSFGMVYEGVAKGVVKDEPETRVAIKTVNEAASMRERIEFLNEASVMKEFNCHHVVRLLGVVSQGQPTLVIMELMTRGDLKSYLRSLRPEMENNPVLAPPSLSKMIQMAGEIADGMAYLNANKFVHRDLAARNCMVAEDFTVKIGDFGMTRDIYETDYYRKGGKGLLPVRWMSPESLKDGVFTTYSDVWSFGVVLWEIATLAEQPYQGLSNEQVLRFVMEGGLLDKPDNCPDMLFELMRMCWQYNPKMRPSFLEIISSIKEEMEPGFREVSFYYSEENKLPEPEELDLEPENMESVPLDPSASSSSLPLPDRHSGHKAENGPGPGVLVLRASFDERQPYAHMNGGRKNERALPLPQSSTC
Tyrosine-protein kinase HCK (Homo sapiens), sequence (P08631 2-526 limits assumed): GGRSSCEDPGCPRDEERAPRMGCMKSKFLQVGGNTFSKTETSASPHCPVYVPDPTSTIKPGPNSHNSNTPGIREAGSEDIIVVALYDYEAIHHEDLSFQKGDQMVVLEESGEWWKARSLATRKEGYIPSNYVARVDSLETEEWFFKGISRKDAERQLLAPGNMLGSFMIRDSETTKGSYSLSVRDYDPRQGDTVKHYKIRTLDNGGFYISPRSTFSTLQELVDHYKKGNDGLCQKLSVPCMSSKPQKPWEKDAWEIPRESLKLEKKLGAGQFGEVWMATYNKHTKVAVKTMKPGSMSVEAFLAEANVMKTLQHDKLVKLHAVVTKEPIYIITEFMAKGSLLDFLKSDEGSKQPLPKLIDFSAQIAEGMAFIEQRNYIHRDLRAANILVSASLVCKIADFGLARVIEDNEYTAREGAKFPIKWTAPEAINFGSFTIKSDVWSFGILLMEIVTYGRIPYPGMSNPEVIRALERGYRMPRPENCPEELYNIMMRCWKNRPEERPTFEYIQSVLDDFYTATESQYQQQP
Insulin receptor (Homo sapiens), sequence (P06213 28-758 limits assumed): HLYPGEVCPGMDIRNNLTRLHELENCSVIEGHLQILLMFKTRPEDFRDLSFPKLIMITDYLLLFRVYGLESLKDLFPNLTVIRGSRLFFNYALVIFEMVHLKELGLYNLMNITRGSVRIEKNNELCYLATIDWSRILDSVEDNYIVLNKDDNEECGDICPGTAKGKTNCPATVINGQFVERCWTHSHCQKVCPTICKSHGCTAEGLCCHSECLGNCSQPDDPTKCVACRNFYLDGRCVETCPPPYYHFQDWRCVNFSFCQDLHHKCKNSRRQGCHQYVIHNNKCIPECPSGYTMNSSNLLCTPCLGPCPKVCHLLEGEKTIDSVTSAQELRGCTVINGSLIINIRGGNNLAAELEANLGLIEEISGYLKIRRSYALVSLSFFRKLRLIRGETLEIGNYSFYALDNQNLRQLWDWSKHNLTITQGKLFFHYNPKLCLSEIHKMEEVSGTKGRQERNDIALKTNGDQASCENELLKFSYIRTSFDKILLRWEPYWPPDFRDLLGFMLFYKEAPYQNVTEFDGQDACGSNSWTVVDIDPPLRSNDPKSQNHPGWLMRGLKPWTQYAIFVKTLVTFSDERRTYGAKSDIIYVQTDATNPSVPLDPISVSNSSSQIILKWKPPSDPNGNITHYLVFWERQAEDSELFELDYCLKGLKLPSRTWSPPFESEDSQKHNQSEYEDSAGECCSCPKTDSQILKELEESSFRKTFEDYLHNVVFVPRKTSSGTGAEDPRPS
Insulin receptor (Homo sapiens), sequence (P06213 763-1382 limits assumed): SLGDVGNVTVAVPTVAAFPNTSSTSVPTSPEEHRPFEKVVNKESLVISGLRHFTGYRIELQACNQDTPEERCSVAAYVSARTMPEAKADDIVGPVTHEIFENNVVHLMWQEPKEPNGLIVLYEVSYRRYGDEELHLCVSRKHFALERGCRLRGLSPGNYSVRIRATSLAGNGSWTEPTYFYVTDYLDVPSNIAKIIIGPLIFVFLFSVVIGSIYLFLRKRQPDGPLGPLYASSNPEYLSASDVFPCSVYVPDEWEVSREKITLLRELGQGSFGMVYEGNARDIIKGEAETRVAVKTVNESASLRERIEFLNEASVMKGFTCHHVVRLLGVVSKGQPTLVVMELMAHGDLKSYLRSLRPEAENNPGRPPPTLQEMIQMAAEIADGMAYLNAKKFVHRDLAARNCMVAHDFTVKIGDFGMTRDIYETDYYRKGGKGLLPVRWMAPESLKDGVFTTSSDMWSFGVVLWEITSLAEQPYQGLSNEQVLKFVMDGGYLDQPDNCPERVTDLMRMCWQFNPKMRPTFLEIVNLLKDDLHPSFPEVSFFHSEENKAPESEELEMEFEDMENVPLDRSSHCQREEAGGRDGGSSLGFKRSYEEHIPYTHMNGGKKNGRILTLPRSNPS
Tyrosine-protein kinase Fyn (Homo sapiens), sequence (P06241 2-537 limits assumed): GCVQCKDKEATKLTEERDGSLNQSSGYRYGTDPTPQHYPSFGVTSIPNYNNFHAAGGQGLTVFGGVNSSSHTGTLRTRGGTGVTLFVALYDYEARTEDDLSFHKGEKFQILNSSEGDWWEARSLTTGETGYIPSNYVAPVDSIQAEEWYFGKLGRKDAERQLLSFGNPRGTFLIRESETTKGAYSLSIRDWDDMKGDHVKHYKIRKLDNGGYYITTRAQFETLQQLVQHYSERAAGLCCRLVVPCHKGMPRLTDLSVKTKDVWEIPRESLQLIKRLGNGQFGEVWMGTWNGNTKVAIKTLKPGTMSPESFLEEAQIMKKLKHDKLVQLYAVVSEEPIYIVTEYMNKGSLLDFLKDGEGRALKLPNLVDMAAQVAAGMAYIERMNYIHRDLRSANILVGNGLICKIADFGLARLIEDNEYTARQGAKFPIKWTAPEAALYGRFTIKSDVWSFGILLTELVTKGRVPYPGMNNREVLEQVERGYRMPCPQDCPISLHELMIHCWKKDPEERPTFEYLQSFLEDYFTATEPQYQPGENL

In the case of `Cc1nc(-c2ccccc2)n2nc(NCCCN3CCOCC3)ncc12`, the inhibition came to 4.98% in [1]; 3.98% in [2]; 4.67% in experiment [3]; 3.15% in [4]; 1.6% in experiment [5]; 0.32% in experiment [6]. Further, the inhibition is 2.69% in [7], -0.73% in [8], 1.44% in [9] and 0.99% in experiment [10].
Consider `COc1ccc(-c2nn3ncccc3c2-c2ccnc(Nc3cccc(C(F)(F)F)c3)n2)cc1`, for which the inhibition in experiment [1] is 7.59%; in [2] it was 4.3%; in experiment [3] it was 8.02%; in [4], -1.5%; in experiment [5] it was 0.2%; in experiment [6] it was 0.4%. Moreover, the inhibition in experiment [7] stood at 2.59%; in experiment [8] it was 1.52%; in experiment [9], 1.54%; in experiment [10] it was 0.45%.
In the case of `NS(=O)(=O)c1ccc(Nc2cc(-c3cccc(O)c3)n[nH]2)cc1`, the inhibition was 2.45% in [1]; 5.06% in [2]; 11.7% in [3]; 5.98% in experiment [4]; 5.23% in [5]; 3.33% in experiment [6]. Besides, the inhibition is 3.4% in experiment [7], 6.28% in experiment [8], 2.76% in experiment [9] and 2.78% in experiment [10].
On to `Nc1nccc(C#Cc2cncnc2Nc2ccc(OCc3cccc(F)c3)c(Cl)c2)n1`, for which the inhibition was 2.19% in experiment [1]; 5.32% in experiment [2]; 10.2% in experiment [3]; 3.97% in experiment [4]; 4.12% in [5]; 3.13% in [6]. The inhibition in [7] came to 4.44%; in experiment [8] it was 8.14%; in [9] it was 1.12%; in [10], 1.89%.
With `CC(C)c1ccc2c(c1)NC(=O)/C2=N/Nc1ccc(S(N)(=O)=O)cc1`, the inhibition in experiment [1] was 7.54%; in experiment [2], 0.57%; in [3] it was 11%; in experiment [4], -0.14%; in [5], 1.33%; in [6], 4%. For the same compound, the inhibition in [7] was 1.87%; in experiment [8], -1.32%; in experiment [9] it was -1.93%; in experiment [10] it was 0.01%.
As for `COC(=O)c1ccc2c(c1)C(=Cc1cc(Br)c(O)c(Br)c1)C(=O)N2`, the inhibition came out at 22.5% in [1]; 5.59% in experiment [2]; 18.3% in experiment [3]; 3.29% in experiment [4]; 2.72% in [5]; 3.96% in experiment [6]. In addition, the inhibition was 3.99% in experiment [7], 1.56% in experiment [8], 1.64% in experiment [9] and 2.44% in [10].
Turning to `C[C@@H](Oc1cc(-n2cnc3ccc(OCC4CCN(C)CC4)cc32)sc1C(N)=O)c1ccccc1C(F)(F)F`, the inhibition is 12.6% in [1]; 3.31% in [2]; 32.6% in experiment [3]; -4.89% in experiment [4]; -1.61% in experiment [5]; -0.09% in experiment [6]. In addition, the inhibition in experiment [7] is 1.24%; in experiment [8], -3.02%; in [9], -2.86%; in experiment [10], -1.81%.
Consider `Nc1nccc(-c2c(-c3ccc(F)cc3)nn3cc(C(F)(F)F)ccc23)n1`, for which the inhibition in experiment [1] is 2.33%; in [2], -0.1%; in experiment [3], -0.25%; in experiment [4], -1.56%; in [5], 1.35%; in [6] it was 1.38%. For the same compound, the inhibition in experiment [7] is 2.01%; in experiment [8] it was 1.17%; in experiment [9], 1.01%; in [10] it was -1.78%.
For `Nc1nccc(-c2c(-c3ccc(F)cc3)ncn2CCCN2CCOCC2)n1`, the inhibition worked out at 4.47% in experiment [1]; 5.16% in experiment [2]; 6.92% in [3]; 9.8% in experiment [4]; 8.95% in [5]; 0.02% in experiment [6]. Also, the inhibition in [7] came to 3.74%; in experiment [8], 2.13%; in experiment [9], 5.23%; in experiment [10], 1.35%.
Take `COC(=O)Nc1nc2cc(Oc3ccc(NC(=O)Nc4cccc(Br)c4)cc3)ccc2[nH]1`: the inhibition in [1] amounted to 9.52%; in experiment [2], 6.2%; in experiment [3] it was 6.79%; in [4], 3.08%; in experiment [5], 2.4%; in experiment [6], 1.48%. In addition, the inhibition in experiment [7] is 5.63%; in experiment [8] it was 1.82%; in experiment [9] it was -1.05%; in experiment [10], 1.01%.
For the compound `CN(C)C(=O)O[C@H]1CN[C@H](C#Cc2cc3ncnc(Nc4ccc(OCc5cccc(F)c5)c(Cl)c4)c3s2)C1`, the inhibition in [1] is 1.7%; in [2], 4.49%; in experiment [3], 10.5%; in experiment [4], 3.22%; in [5] it was 2.88%; in experiment [6], 4.02%. Further, the inhibition in experiment [7] was 3.06%; in experiment [8], 0.79%; in experiment [9] it was 1.4%; in experiment [10] it was 1.49%.
In the case of `COc1cc2ncnc(Nc3ccc(C)c(O)c3)c2cc1OC`, the inhibition in experiment [1] was 56.2%; in experiment [2], 44.9%; in [3], 75.1%; in experiment [4], 12.2%; in [5], 11%; in [6], 5.04%. For the same compound, the inhibition was 6.96% in [7], 2.18% in experiment [8], 3.05% in [9] and 1.63% in experiment [10].
`Cc1ccc2c(-c3ccnc(Nc4ccc5c(c4)OCCO5)n3)c(-c3ccc(C(F)(F)F)cc3)nn2n1`: the inhibition in experiment [1] is 5.39%; in experiment [2], 1.01%; in [3], 2.01%; in [4] it was -4.21%; in [5], 0.39%; in experiment [6], -0.36%. In addition, the inhibition was 1.45% in experiment [7], 1.35% in experiment [8], 0.34% in experiment [9] and -1.23% in [10].
On to `CN(C)c1cc2c(Nc3ccc4c(cnn4Cc4ccccc4)c3)ncnc2cn1`, for which the inhibition was determined as 15.3% in [1]; 7.12% in experiment [2]; 19.9% in experiment [3]; 0.45% in experiment [4]; 2.94% in experiment [5]; 5.08% in experiment [6]. The inhibition came out at 6.13% in experiment [7], 1.7% in [8], 0.35% in [9] and 1.37% in experiment [10].
For `CCn1c(-c2nonc2N)nc2ccc(F)cc21`, the inhibition is 4.14% in [1]; 4.97% in [2]; 7.63% in [3]; 4.55% in [4]; 8.11% in [5]; 5.06% in experiment [6]. For the same compound, the inhibition in [7] is 5.22%; in experiment [8], 4.24%; in [9] it was 3.56%; in experiment [10], 2.15%.
Turning to `COc1ccc2ncnc(Nc3ccc(OCc4ccccc4)cc3)c2c1`, the inhibition in experiment [1] was determined as 10.2%; in experiment [2] it was 2.78%; in experiment [3], 8.33%; in experiment [4], 0.69%; in [5], 0.08%; in experiment [6], 0.98%. Further, the inhibition in [7] worked out at 3.05%; in [8] it was 1.39%; in experiment [9], 2.07%; in [10], 0.5%.
With `CN(C)CCCn1c(-c2nonc2N)nc2cnccc21`, the inhibition in [1] was determined as 1.87%; in [2], 5.43%; in [3], 6.49%; in experiment [4] it was 10.2%; in experiment [5], 9.74%; in experiment [6], 7.05%. Also, the inhibition in experiment [7] amounted to 4.75%; in [8] it was 2.59%; in experiment [9], 4.16%; in experiment [10] it was 1.43%.
Take `COc1cccc(-n2nc(C)c3c(N/N=C(\C)c4ccncc4)ncnc32)c1`: the inhibition in [1] is 4.54%; in experiment [2], 1.01%; in experiment [3] it was 3.38%; in experiment [4], -0.28%; in experiment [5] it was 0.73%; in experiment [6], 2.42%. For the same compound, the inhibition is 0.25% in [7], -2% in [8], -2.33% in [9] and 0.43% in experiment [10].
Take `NS(=O)(=O)c1ccc(NC=C2C(=O)Nc3ccc4ncsc4c32)cc1`: the inhibition in [1] is 26.5%; in [2], 12.2%; in [3], 43.8%; in [4] it was 12.2%; in experiment [5] it was 26.7%; in [6], 6.96%. Further, the inhibition in experiment [7] was 29.7%; in experiment [8], 3.96%; in experiment [9] it was 6.03%; in [10], 2.7%.
Regarding `[O-][S+]1CCN(Cc2ccc(-c3ccc4ncnc(Nc5ccc(OCc6ccccc6)c(Cl)c5)c4c3)o2)CC1`, the inhibition in [1] was determined as 4.61%; in experiment [2], 2.6%; in experiment [3] it was 3.96%; in experiment [4] it was 14.4%; in experiment [5], 10.7%; in [6], 2%. Also, the inhibition in experiment [7] is 3.55%; in [8], -1.65%; in experiment [9], 0.75%; in [10], 0.08%.
